From PubChem BioAssay (EPA / NIEHS) come the findings set out here.

Several values for one entry are separate records, joined by “and”; a condition that tells them apart may be missing. Identical values can stand only once. Records with an inconclusive call do not appear. A structure can be active in one record and inactive in another. Activity calls are given as the source filed them. Rule for the calls: active = hit-call score of the fitted dose curve at least 0.9, where 1 is the maximum; inconclusive = response in the unintended direction; inactive = score below 0.9.

Test system in the first assay: not listed separately
Nature of the assay: ATG_XTT_Cytotoxicity_XSP1: Cytotoxicity Assessment in the Attagene TRANS-FACTORIAL Multi-Species (XSP1) HepG2 Assay (AID 2283810). The procedure: ATG_XSP1_XTT_Cytotoxicity_multi-species is a cell-based, single-readout assay that uses HepG2, a human liver cell line, with measurements taken at 24 hours after chemical dosing in a 24-well plate. Xsp1 included 3 nM 6-alpha-fluorotestosterone to partially stimulate the androgen receptor.ATG_XTT_Cytotoxicity_XSP1 is an assay component measured from the ATG_XSP1_XTT_Cytotoxicity_multi-species assay. It is designed to make measurements of cell number, a form of viability reporter, as detected with fluorescence intensity signals by XTT cytotoxicity assay technology.This assay endpoint, ATG_XTT_Cytotoxicity_XSP1, was analyzed in the positive analysis fitting direction relative to DMSO as the negative control and baseline of activity. Using a type of viability reporter, loss-of-signal activity can be used to understand changes in the viability. Furthermore, this assay endpoint can be referred to as a primary readout, because the performed assay has only produced 1 assay endpoint. To generalize the intended target to other relatable targets, this assay endpoint is annotated to the cell cycle intended target family, where the subfamily is cytotoxicity.
Human liver HepG2 cells are transiently transfected with multiple reporter transcription units (MRTUs) in 6-well plates using FuGene 6 reagent (Roche; 3 ml FuGene/1 mg DNA). The MRTU constructs are regulated by a cis-regulating element (promoter). […] A major difference between the CIS and TRANS system is that in CIS activities of endogenous TFs are measured, whereas the TRANS assay evaluates changes in activities of exogenous, chimeric NR-Gal4 proteins. […] At the end of 24 hour incubation, total RNA was isolated using TriZol reagent (Invitrogen). […] The fragments were purified using Qiaquick PCR columns (Qiagen), analyzed on an ABI 3130xL genetic analyzer (Applied Biosystems) with peak positions identified by using a set of X-rhodamine (ROX)-labeled MapMarker1000 molecular weight standards (BioVentures). […]
`CCCCC(CC)CN1C(=O)C2C3C=CC(C3)C2C1=O` (stereo not given): the molecule was classed as inactive.

With `C=CCOC(Cn1ccnc1)c1ccc(Cl)cc1Cl` (stereo not given), the result was inactive.

`O=C(c1ccc(O)cc1O)c1ccc(O)cc1O`: the outcome was inactive.

Test system in a further assay: not listed separately
Nature of the assay: ATG_M_06_XSP2: Attagene TRANS-FACTORIAL Multi-Species (XSP2) HepG2 Assay for M06 Transcription Factor (Internal Marker) (AID 2283811).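 Note: internal background marker reporter mRNA measured by RT-PCR and capillary electrophoresis; hits are increases in signal above the DMSO baseline.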 An outline of the steps:
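HepG2, multiplexed reporter transfection; 24 h dosing; AR stimulated with 3 nM 6-alpha-fluorotestosterone + 1.5 nM norgestrel; RNA → RT-PCR → 6-FAM primer extension → HpaI → CE. Positive direction vs DMSO.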
Consider `CC(=O)S[C@@H]1CC2=CC(=O)CC[C@]2(C)[C@H]2CC[C@@]3(C)[C@@H](CC[C@@]34CCC(=O)O4)[C@H]12`, for which the molecule was called inactive.

Take `C=CCOC(Cn1ccnc1)c1ccc(Cl)cc1Cl` (stereo not given): the outcome was inactive.

Take `CC(C)CCCCCCc1ccc(O)cc1`: the call was inactive.

In the case of `CSC(=O)c1cccc2nnsc12`, the call was inactive.

Turning to `CCCCC(CC)COC(=O)c1ccccc1C(=O)O` (stereo not given), the molecule was classed as inactive.

Take `C#C[C@]1(O)CC[C@H]2[C@@H]3CCC4=CC(=O)CC[C@@H]4[C@H]3CC[C@@]21CC`: the molecule was classed as inactive.

For the molecule `CN(C)C(=O)Nc1ccc(Cl)c(Cl)c1`, the molecule was called inactive.

Turning to `CC(C)(c1ccc(O)cc1)c1ccc(O)cc1`, the call was inactive.

Turning to `Oc1ccc(C(c2ccc(O)cc2)C(Cl)(Cl)Cl)cc1`, the molecule was called inactive.

`N[C@@H](Cc1cc(I)c(Oc2ccc(O)c(I)c2)c(I)c1)C(=O)O`: the molecule was classed as inactive.

Turning to `O=C(c1ccc(O)cc1O)c1ccc(O)cc1O`, the molecule was called inactive.

For a further assay, the system named is turtle Estrogen Receptor (ERa), gene 101933533. Briefly: ATG_trERa_XSP2: Attagene TRANS-FACTORIAL Multi-Species (XSP2) HepG2 Assay for turtle Estrogen Receptor (ERa) (AID 2283812).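 Note: human HepG2 liver cells transiently expressing turtle ERa-Gal4 chimeric receptor; actives raise reporter signal above DMSO so AC50 reflects agonist activity.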 An outline of the steps:
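HepG2 cells transiently transfected with GAL4-UAS reporter units expressing turtle ERa-Gal4 chimera. Reporter mRNA measured after 24 h dosing by RT-PCR, fluorescent labelling and capillary electrophoresis; gain of signal fitted versus DMSO.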
Consider `CC(=O)S[C@@H]1CC2=CC(=O)CC[C@]2(C)[C@H]2CC[C@@]3(C)[C@@H](CC[C@@]34CCC(=O)O4)[C@H]12`, for which the outcome was inactive.

In the case of `CCCCC(CC)CN1C(=O)C2C3C=CC(C3)C2C1=O` (stereo not given), the call was inactive.

By AC50 is commonly meant the concentration giving half of the maximal activity seen. In the case of `CC1(C)C(C=C(Cl)Cl)C1C(=O)OCc1cccc(Oc2ccccc2)c1` (stereo not given), the AC50 was 42.3 µM (active).

In the case of `C=CCOC(Cn1ccnc1)c1ccc(Cl)cc1Cl` (stereo not given), the outcome was inactive.

For the molecule `CCN(Cc1c(F)cccc1Cl)c1c([N+](=O)[O-])cc(C(F)(F)F)cc1[N+](=O)[O-]`, the AC50 is 2.15 µM (active) and the call was inactive.

On to `CC(C)CCCCCCc1ccc(O)cc1`, for which the AC50 was 0.989 µM (active).

With `CSC(=O)c1cccc2nnsc12`, the outcome was inactive.

As to `CCCCC(CC)COC(=O)c1ccccc1C(=O)O` (stereo not given), the AC50 is 27.1 µM (active).

On to `C#C[C@]1(O)CC[C@H]2[C@@H]3CCC4=CC(=O)CC[C@@H]4[C@H]3CC[C@@]21CC`, for which the AC50 was 0.522 µM (active) and the call was inactive.

As to `CN(C)C(=O)Nc1ccc(Cl)c(Cl)c1`, the AC50 was 25.1 µM (active) and 18 µM (active).

Regarding `CC(C)(c1ccc(O)cc1)c1ccc(O)cc1`, the AC50 is 0.189 µM (active).

On to `Oc1ccc(C(c2ccc(O)cc2)C(Cl)(Cl)Cl)cc1`, for which the result was inactive.

On to `N[C@@H](Cc1cc(I)c(Oc2ccc(O)c(I)c2)c(I)c1)C(=O)O`, for which the AC50 is 359 nM (active) and 3.85 µM (active).

In the case of `O=C(c1ccc(O)cc1O)c1ccc(O)cc1O`, the AC50 is 2.86 µM (active).
